DAT uptake mod – modulates human dopamine transporter uptake under cocaine. B-score at 10 µM. Q01959. LLC-PK1 hDAT cells, [14C]-dopamine uptake with cocaine IC80; actives deviate in either direction. hit rate 1.3% among 110,000;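 active = Z score or B-score, a plate-position-corrected score, falls beyond the plate's 99.7% confidence bounds, in either direction; inactive = both scores lie inside the 99.7% bounds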;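 also: scored against the spread of the other compound wells on the same plate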
PostGolgi yeast – growth inhibition of a yeast mutant, post-Golgi transport screen | post-Golgi transport phenotypic cell assay | inhibition, % at 10 µM | hit rate 0.9% among 98,000 | AID 739;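 also: yeast cells grown in 1536-well plates; yeast grown about 18 h at 30C before absorbance read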
PLAP act – activates human placental alkaline phosphatase. purified PLAP enzyme, luminescent substrate read-out; stronger effect = higher value. P05187. hit rate 1.2% among 96,000. activation fold at 20 µM; in the data active = activation fold above about 2
Cav32 inh – human Cav3.2 channel inhibition, primary screen | O95180 | Cav3.2-expressing cells, Fluo-4 calcium fluorescence FDSS; stronger effect = lower value | B-score at 10 µM | hit rate 4% among 100,000;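 active = single-dose well whose peak fluorescence ratio is a statistical outlier from its plate by either plate-standardised score or position-corrected B-score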
PostGolgi ctrl – yeast control strain growth, post-Golgi counter-screen. efflux-deficient yeast background strain, growth absorbance A615, 16 h. inhibition, % at 10 µM. hit rate 5% among 98,000. AID 738
The depositor's hits bear a star. Hits are enriched below; roughly 9.6% of the tested compounds scored in any of these assays. Rule as the data show it, unless noted: active = inhibition above about 30%; inactive = the rest.

For Cc1ccc(-c2cn(S(=O)(=O)c3cccc4nsnc34)nc2N)cc1 the results were DAT uptake mod 0.34, PostGolgi yeast 48*, PLAP act 1, Cav32 inh -7.8* and PostGolgi ctrl 23.
`Cc1n[nH]c(C)c1N1C(=O)c2cccc3c(Br)ccc(c23)C1=O` gave DAT uptake mod -0.15 and Cav32 inh -3.5.
O=C(CSc1nnc(-c2ccco2)n1Cc1ccccc1)OC1CCCCC1 was read as DAT uptake mod 0.0033, PostGolgi yeast -4, PLAP act 1, Cav32 inh -6.2* and PostGolgi ctrl 21.
COc1cc(C(=O)OCC(=O)Nc2c(F)c(F)c(F)c(F)c2F)cc(OC)c1OC was read as DAT uptake mod 3.7*, PostGolgi yeast -2, PLAP act 1.2, Cav32 inh 0.35 and PostGolgi ctrl -3.
CCOC(=O)C1=C(N)OC2=C(C(=O)CC(C)(C)C2)C1C1CCCCC1 (stereo not given) was read as DAT uptake mod 0.2, PostGolgi yeast 4, PLAP act 1, Cav32 inh -9* and PostGolgi ctrl 21.
For O=C(Nc1cccc(-c2nnn(CC(=O)N3CCc4ccccc4C3)n2)c1)C1CCC1 the results were DAT uptake mod 1.1, PostGolgi yeast -8, PLAP act 2.3*, Cav32 inh -4.4* and PostGolgi ctrl 2.
For CC(=O)c1ccc(N2CCN(C(=O)c3cc4c(-c5ccccc5F)nn(C)c4s3)CC2)cc1 the results were DAT uptake mod 1.4, PostGolgi yeast 4, PLAP act 1.6, Cav32 inh 0.22 and PostGolgi ctrl 11.
For C=C1CC2C(=O)N(Cc3ccccc3)C(C(=O)OCC)(C(=O)OCC)C1N2C(=O)OC(C)(C)C (stereo not given) the results were DAT uptake mod 0.014 and Cav32 inh -1.4.
Screening CC(=O)c1cccc(NC(=O)CCS(=O)(=O)c2cccc3nsnc23)c1 returned DAT uptake mod 2.5*, PostGolgi yeast -2, PLAP act 1.1, Cav32 inh 0.043 and PostGolgi ctrl 33*.
For O=C(Oc1ccc(/C=N/O)cc1)c1ccccc1 the results were DAT uptake mod -0.8, PostGolgi yeast 12, PLAP act 0.9, Cav32 inh -0.61 and PostGolgi ctrl 31*.
Screening COc1cc(/C=N/NC(=O)COc2ccc(Cl)cc2)ccc1OS(=O)(=O)c1ccc(C)cc1 returned DAT uptake mod -8.3*, PostGolgi yeast 1, PLAP act 1.4, Cav32 inh -1.9 and PostGolgi ctrl 17.
Screening Nc1ccc2c(c1)C(=O)C(=O)c1ccccc1-2 returned DAT uptake mod -3.2*, PostGolgi yeast 14, PLAP act 0.8, Cav32 inh 0.061 and PostGolgi ctrl 14.
For CCc1ccc(-c2nn(-c3ccccc3)cc2C2SCC(=O)N2Cc2ccco2)cc1 (stereo not given) the results were PostGolgi yeast 6, PLAP act 1.6 and PostGolgi ctrl 19.
Screening COC(=O)C1N2C(=O)[C@@H](NC(=O)COc3ccccc3)[C@H]2SC1(C)C (stereo not given in full) returned DAT uptake mod -0.025 and Cav32 inh 0.36.
Screening COC(=O)C(C)Sc1nc2c(c(-c3ccc(OC)cc3)c1C#N)-c1ccccc1C2=O (stereo not given) returned DAT uptake mod 0.52 and Cav32 inh -2.2.
COC(=O)c1sccc1NC(=O)CN1CCN(c2ccc(F)cc2)CC1 was read as DAT uptake mod 0.97, PostGolgi yeast -1, PLAP act 1.7, Cav32 inh -1.9 and PostGolgi ctrl 32*.
CCOC(=O)NC(NC(=S)Nc1ccccc1[N+](=O)[O-])C(Cl)(Cl)Cl (stereo not given) was read as DAT uptake mod -3.5*, PostGolgi yeast 6, PLAP act 0.9, Cav32 inh -1.4 and PostGolgi ctrl -3.
COc1ccc(C2=C(C=Nc3c(C)n(C)n(-c4ccccc4)c3=O)C(c3ccccc3C)c3ccccc3O2)cc1OC (stereo not given) was read as DAT uptake mod -0.13, PostGolgi yeast -13, PLAP act 1.6, Cav32 inh -0.92 and PostGolgi ctrl 4.
Screening CCCn1c(CCC(=O)Nc2ccccc2Cc2ccccc2)nc2cc(S(=O)(=O)N3CCOCC3)ccc21 returned DAT uptake mod 1.3, PostGolgi yeast 15, PLAP act 1.4, Cav32 inh -9.6* and PostGolgi ctrl 0.
Screening O=C1C(Cl)=C(N2CCOCC2)C(=O)N1c1ccccc1Cl returned DAT uptake mod -1.4, PostGolgi yeast -5, PLAP act 1.1, Cav32 inh 0.046 and PostGolgi ctrl 13.
Screening CCc1ccc(C2CC(c3cccc(OC)c3)n3nc(N)nc3N2)cc1 (stereo not given) returned DAT uptake mod 0.37, PLAP act 1.4 and Cav32 inh 0.046.
For CC(C)(C)NC(=O)CN(C(=O)CNC(=O)c1cccs1)c1ccc2c(c1)OCCO2 the results were DAT uptake mod 0.74, PostGolgi yeast -8, PLAP act 1, Cav32 inh 1.4 and PostGolgi ctrl 6.
Screening CC(C)(C)CN1C(N)=NC[C@H]1Cc1ccc(O)cc1 returned DAT uptake mod 0.89 and Cav32 inh 0.15.
For Cc1cccc(NC(=O)c2ccc(C3SCC(=O)N3CCc3ccccc3)cc2)c1C (stereo not given) the results were DAT uptake mod 2.7*, PostGolgi yeast -7, PLAP act 1.9, Cav32 inh -4.5* and PostGolgi ctrl 9.
Screening N=c1n(Cc2ccccc2)c2ccccc2n1CC(O)COc1ccccc1 (stereo not given) returned DAT uptake mod 2.9, PostGolgi yeast -8, PLAP act 1.1, Cav32 inh -4.9* and PostGolgi ctrl -9.
Screening N#CC(c1cccc(Cl)c1)c1ccc2c(C(F)(F)F)cc(C(F)(F)F)nc2n1 (stereo not given) returned DAT uptake mod -0.13, PostGolgi yeast 99*, PLAP act 1, Cav32 inh -9.2* and PostGolgi ctrl 102*.
`CCOC(=O)/C(C#N)=C/Nc1ccccc1OC` gave DAT uptake mod -8.2*, PostGolgi yeast -7, PLAP act 1, Cav32 inh 0.041 and PostGolgi ctrl 1.
`CCCOc1ccc(N2C(=O)CC(N3CCC(O)(c4cccc(C(F)(F)F)c4)CC3)C2=O)cc1` (stereo not given) gave DAT uptake mod 0.26, PostGolgi yeast -7, PLAP act 1.3 and PostGolgi ctrl -1.
Screening CCC(C)(C)NC(=O)C(c1ccc(C)cc1)N(Cc1ccco1)C(=O)CCC(=O)Nc1nccs1 (stereo not given) returned DAT uptake mod -0.47, PostGolgi yeast 0, PLAP act 0.9, Cav32 inh -4.8* and PostGolgi ctrl -7.
`Cc1ccccc1N1C(=O)C(Cl)=C(N2CCN(c3ccccc3)CC2)C1=O` gave DAT uptake mod -0.053, PostGolgi yeast -1, PLAP act 0.9, Cav32 inh -0.72 and PostGolgi ctrl 38*.
CCOC(=O)N1CCC2(CC1)C(C#N)=C(N)OC1=C2C(=O)CC(C)C1 (stereo not given) was read as DAT uptake mod 0.86, PostGolgi yeast 1, PLAP act 1, Cav32 inh 1.3 and PostGolgi ctrl 15.
Screening C/C=C1\COC(C(=O)NCc2cccc(OC)c2OC)(C(F)(F)F)C=C1C=C1CCCCC1 (stereo not given) returned Cav32 inh -4.2*.
For CN(C)c1ccc(/C=C/C(O)=C2/C(=O)N(C)C3(C)CC2c2ccccc2O3)cc1 (stereo not given) the results were DAT uptake mod 1.3, PostGolgi yeast 8, PLAP act 1.2, Cav32 inh -6.2* and PostGolgi ctrl 7.
